Laboratory results reported in PubChem BioAssay AID1159580 (chemical genetic matrix, 2015).
Out of some 5,500 compounds screened, about 2,000 (36%) were called active. Inconclusive results (about 18%) are left out. No stated cut-off is given here; in the data, active means normalized growth mostly below about 0.91 (no sharp cut-off); inconclusive means no clear call, values can overlap the other calls; inactive means mostly above about 0.92. The list shows a part of the results.

Assay: chemical genetic growth profiling, strain panel (AID 1159580);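 further: tested at 20 µM; growth read once vehicle control cultures reached saturation at 30 °C; 1 = growth at the plate median or of vehicle wells; lower values mean less growth of the strain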
Conditions: growth OD

Measured: normalized growth

CC(C)Nc1nc(Cl)nc(NC(C)C)n1
inactive: S. cerevisiae deletion strains, locus YJR075W, strain HOC1, hits give low values 1.01 | S. cerevisiae deletion strains, locus YKL009W, strain mrt4, hits give low values 1.01 | S. cerevisiae deletion strains, locus YKL068W, hits give low values 1.01 | S. cerevisiae deletion strains, locus YKL085W, strain MDH1 (second series), hits give low values 1 | S. cerevisiae deletion strains, locus YKL085W, strain MDH1, hits give low values 1 | S. cerevisiae deletion strains, locus YKL160W, strain elf1, hits give low values 1 | S. cerevisiae deletion strains, locus YKL190W, strain CNB1, hits give low values 1.01 | S. cerevisiae deletion strains, locus YKR001C, strain vps1, hits give low values 1.01 | S. cerevisiae deletion strains, locus YKR026C, strain gcn3, hits give low values 0.994 | S. cerevisiae deletion strains, locus YKR091W, strain srl3, hits give low values 0.998 | S. cerevisiae deletion strains, locus YLL001W, strain dnm1, hits give low values 1.01 | S. cerevisiae deletion strains, locus YLL026W, hits give low values 0.991 | S. cerevisiae deletion strains, locus YLL041C, strain sdh2, hits give low values 1 | S. cerevisiae deletion strains, locus YLR027C, strain aat2, hits give low values 0.995 | S. cerevisiae deletion strains, locus YLR039C, strain RIC1, hits give low values 0.995 | S. cerevisiae deletion strains, locus YLR058C, strain SHM2, hits give low values 1.01 | S. cerevisiae deletion strains, locus YLR102C, strain apc9, hits give low values 1.02 | S. cerevisiae deletion strains, locus YLR113W, strain HOG1, hits give low values 1 | S. cerevisiae deletion strains, locus YLR221C, strain rsa3, hits give low values 0.994 | S. cerevisiae deletion strains, locus YLR258W, strain gsy2, hits give low values 1 | S. cerevisiae deletion strains, locus YLR262C, strain YPT6 (second series), hits give low values 0.935 | S. cerevisiae deletion strains, locus YLR262C, strain YPT6, hits give low values 0.984 | S. cerevisiae deletion strains, locus YLR268W, strain sec22, hits give low values 0.992 | S. cerevisiae deletion strains, locus YLR320W, strain mms22, hits give low values 0.995 | S. cerevisiae deletion strains, locus YLR330W, strain CHS5, hits give low values 1.01 | S. cerevisiae deletion strains, locus YLR342W, strain FKS1 (second series), hits give low values 1.01 | S. cerevisiae deletion strains, locus YLR342W, strain FKS1, hits give low values 1.01 | S. cerevisiae deletion strains, locus YLR357W, strain rsc2, hits give low values 0.95 | S. cerevisiae deletion strains, locus YLR370C, strain arc18, hits give low values 1 | S. cerevisiae deletion strains, locus YLR371W, strain rom2, hits give low values 1.01 | S. cerevisiae deletion strains, locus YLR384C, strain iki3, hits give low values 1 | S. cerevisiae deletion strains, locus YLR418C, strain cdc73, hits give low values 0.979 | S. cerevisiae deletion strains, locus YML016C, strain PPZ1, hits give low values 1.01 | S. cerevisiae deletion strains, locus YML032C, strain rad52, hits give low values 1.01 | S. cerevisiae deletion strains, locus YML120C, strain ndi1, hits give low values 0.998 | S. cerevisiae deletion strains, locus YML124C, strain tub3, hits give low values 1.01 | S. cerevisiae deletion strains, locus YMR058W, strain fet3, hits give low values 1.01 | S. cerevisiae deletion strains, locus YMR078C, strain ctf18, hits give low values 1.02 | S. cerevisiae deletion strains, locus YMR125W, strain sto1, hits give low values 0.997 | S. cerevisiae deletion strains, locus YMR129W, hits give low values 0.994 | S. cerevisiae deletion strains, locus YMR205C, strain PFK2, hits give low values 0.985 | S. cerevisiae deletion strains, locus YMR223W, strain ubp8, hits give low values 1.01 | S. cerevisiae deletion strains, locus YMR231W, strain pep5, hits give low values 0.999 | S. cerevisiae deletion strains, locus YMR263W, strain SAP30, hits give low values 1.02 | S. cerevisiae deletion strains, locus YMR307W, strain GAS1, hits give low values 1.02 | S. cerevisiae deletion strains, locus YNL067W, strain RPL9B, hits give low values 0.999 | S. cerevisiae deletion strains, locus YNL071W, strain lat1, hits give low values 1 | S. cerevisiae deletion strains, locus YNL128W, strain TEP1, hits give low values 1 | S. cerevisiae deletion strains, locus YNL153C, strain GIM3, hits give low values 0.989 | S. cerevisiae deletion strains, locus YNL183C, strain NPR1, hits give low values 0.935 | S. cerevisiae deletion strains, locus YNL209W, strain ssb2, hits give low values 0.999 | S. cerevisiae deletion strains, locus YNL233W, strain BNI4, hits give low values 1.02 | S. cerevisiae deletion strains, locus YNL248C, strain rpa49, hits give low values 0.982 | S. cerevisiae deletion strains, locus YNL250W, strain rad50, hits give low values 1.01 | S. cerevisiae deletion strains, locus YNL271C, strain bni1, hits give low values 1.01 | S. cerevisiae deletion strains, locus YNL298W, strain CLA4, hits give low values 1.02 | S. cerevisiae deletion strains, locus YNL307C, strain MCK1, hits give low values 1.02 | S. cerevisiae deletion strains, locus YNL322C, strain KRE1 (second series), hits give low values 0.992 | S. cerevisiae deletion strains, locus YNL322C, strain KRE1, hits give low values 1.01 | S. cerevisiae deletion strains, locus YNR049C, strain mso1, hits give low values 1 | S. cerevisiae deletion strains, locus YNR052C, strain pop2, hits give low values 1.01 | S. cerevisiae deletion strains, locus YOL006C, strain TOP1, hits give low values 1.03 | S. cerevisiae deletion strains, locus YOL012C, strain htz1 0.789 | S. cerevisiae deletion strains, locus YOL147C, strain pex11, hits give low values 1.01 | S. cerevisiae deletion strains, locus YOR001W, strain rrp6, hits give low values 0.999 | S. cerevisiae deletion strains, locus YOR061W, strain CKA2, hits give low values 0.998 | S. cerevisiae deletion strains, locus YOR069W, strain VPS5, hits give low values 1.01 | S. cerevisiae deletion strains, locus YOR070C, strain gyp1, hits give low values 1.01 | S. cerevisiae deletion strains, locus YOR080W, strain dia2, hits give low values 0.994 | S. cerevisiae deletion strains, locus YOR083W, strain WHI5, hits give low values 1 | S. cerevisiae deletion strains, locus YOR106W, strain vam3, hits give low values 1.01 | S. cerevisiae deletion strains, locus YOR136W, strain idh2, hits give low values 1.01 | S. cerevisiae deletion strains, locus YOR144C, strain elg1, hits give low values 1 | S. cerevisiae deletion strains, locus YOR184W, strain ser1, hits give low values 1.02 | S. cerevisiae deletion strains, locus YOR231W, strain MKK1, hits give low values 0.978 | S. cerevisiae deletion strains, locus YOR265W, strain rbl2, hits give low values 1 | S. cerevisiae deletion strains, locus YOR270C, strain vph1, hits give low values 1.01 | S. cerevisiae deletion strains, locus YOR290C, strain snf2, hits give low values 1.02 | S. cerevisiae deletion strains, locus YOR316C, strain cot1, hits give low values 1.01 | S. cerevisiae deletion strains, locus YPL051W, strain arl3, hits give low values 0.997 | S. cerevisiae deletion strains, locus YPL055C, strain LGE1, hits give low values 0.983 | S. cerevisiae deletion strains, locus YPL078C, strain atp4, hits give low values 0.999 | S. cerevisiae deletion strains, locus YPL106C, strain sse1, hits give low values 1 | S. cerevisiae deletion strains, locus YPL240C, strain hsp82, hits give low values 1.01 | S. cerevisiae deletion strains, locus YPL241C, strain CIN2, hits give low values 1 | S. cerevisiae deletion strains, locus YPL256C, strain CLN2, hits give low values 0.966 | S. cerevisiae deletion strains, locus YPR119W, strain clb2, hits give low values 1.01 | S. cerevisiae deletion strains, locus YPR141C, strain kar3, hits give low values 1.02 | S. cerevisiae deletion strains, locus YPR163C, strain tif3, hits give low values 1 | S. cerevisiae deletion strains, locus YPR167C, strain met16, hits give low values 1.01 | S. cerevisiae deletion strains, strain wtn01, hits give low values 1.01 | S. cerevisiae strains, strain wild type, hits give low values 1
